Measured values: PubChem BioAssay (NCI)
“And” between values parts separate entries of the source, which are not always exact repeats. Equal values may be shown once. About 79,000 compounds went through this panel and 15% of them were active in at least one assay; those are over-represented in the sample as a whole. The source made the active and inactive calls. Rule as the data show it: active = growth inhibition above about 70%; inactive = the rest.

Columns and labels:
[1] = NCI Yeast Anticancer Drug Screen. Data for the rad50 strain (AID 155);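 also: 0% = growth of vehicle-only cultures of the same strain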; settings: S. cerevisiae rad50 strain growth inhibition, stronger effect = higher value
In short: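 Cells are treated with compound, grown, and their growth is then scored against vehicle-only cultures of the same repair-deficient yeast strain.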

[2] = NCI Yeast Anticancer Drug Screen. Data for the mec2-1 strain (AID 157); settings: S. cerevisiae mec2-1 strain, stronger effect = higher value
In short: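 Strain: mec2-1 (DNA repair/cell cycle alteration). Compound exposure, then growth measured; inhibition expressed relative to vehicle.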

[3] = NCI Yeast Anticancer Drug Screen. Data for the sgs1 mgt1 strain (AID 161);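 also: 0% = growth of cultures given vehicle only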; settings: S. cerevisiae sgs1 mgt1 strain, stronger effect = higher value
In short: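 Genetically altered yeast, compound exposure, growth inhibition relative to vehicle.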

[4] = NCI Yeast Anticancer Drug Screen. Data for the cln2 rad14 strain (AID 165);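 also: 0% = growth equal to vehicle treated cultures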; settings: S. cerevisiae cln2 rad14 strain, stronger effect = higher value
In short: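 Compounds are applied to the cln2 rad14 yeast strain, and growth is then compared with that of vehicle-treated cultures to give inhibition.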

[5] = NCI Yeast Anticancer Drug Screen. Data for the bub3 strain (AID 167); settings: S. cerevisiae bub3 mutant strain, stronger effect = higher value
In short: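 Part of a panel of yeast mutants defective in DNA damage repair or cell cycle regulation. Each strain is grown with compound, and inhibition is calculated relative to solvent-treated cultures.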

[6] = NCI Yeast Anticancer Drug Screen. Data for the mlh1 rad18 strain (AID 175); settings: S. cerevisiae mlh1 rad18 strain growth inhibition, stronger effect = higher value
In short: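 Read-out is yeast growth inhibition, calculated against vehicle-only controls. The compound was applied to a strain engineered with DNA damage repair alterations.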

[7] = at 5.0 µM (retest, dose inferred, filed as 0.5)
[8] = at 50.0 µM (retest, dose inferred, filed as 5.0)

Row | SMILES | growth inhibition [1, 7] | growth inhibition [1, 8] | growth inhibition ([1]; at 50.0 µM) | growth inhibition [2, 7] | growth inhibition [2, 8] | growth inhibition ([2]; at 50.0 µM) | growth inhibition [3, 7] | growth inhibition [3, 8] | growth inhibition ([3]; at 50.0 µM) | growth inhibition [4, 7] | growth inhibition [4, 8] | growth inhibition ([4]; at 50.0 µM) | growth inhibition [5, 7] | growth inhibition [5, 8] | growth inhibition ([5]; at 50.0 µM) | growth inhibition [6, 7] | growth inhibition [6, 8] | growth inhibition ([6]; at 50.0 µM)
1 | Cc1cc(NCc2ccccc2)c2ccccc2[n+]1CCCCCCCCCC[n+]1c(C)cc(NCc2ccccc2)c2ccccc21 | 99% (active) | 99% (active) | 90.8% (active) | 100% (active) | 99% (active) | 92.2% (active) | 99% (active) | 99% (active) | 92% (active) | 98% (active) | 99% (active) | 91.1% (active) | 99% (active) | 99% (active) | 89.1% (active) | 97% (active) | 98% (active) | 86.2% (active)
2 | CCCCN(C)CC(C(C)=O)C(c1ccccc1)c1c(O)c2ccccc2oc1=O (configuration not stated) | 32% (inactive) | 32% (inactive) | 80.4% (active) | 18% (inactive) | 18% (inactive) | 78.4% (active) | 11% (inactive) | 11% (inactive) | 82.3% (active) | 6% (inactive) | 6% (inactive) | 80.2% (active) | 15% (inactive) | 15% (inactive) | 81.5% (active) | 22% (inactive) | 22% (inactive) | 85.8% (active)
3 | CC(C)(C)[CH2][Hg][Cl] | 100% (active) | 100% (active) | 99.7% (active) | 100% (active) | 100% (active) | 99.5% (active) | 100% (active) | 99% (active) | 99.5% (active) | 100% (active) | 99% (active) | 98.7% (active) | 100% (active) | 100% (active) | 99.5% (active) | 99% (active) | 99% (active) | 99.5% (active)
4 | CC12CCC(O)CC1CCC1C2CCC2(C)C1CC1CC(=O)OC12 (configuration not stated) | 82% (active) | 98% (active) | 98.5% (active) | 58% (inactive) | 98% (active) | 85.3% (active) | 83% (active) | 98% (active) | 99% (active) | 57% (inactive) | 99% (active) | 98.8% (active) | 72% (active) | 98% (active) | 98.9% (active) | 85% (active) | 98% (active) | 97.2% (active)
5 | O=C1CCC[N]1[Hg][N]1CCCC1=O | 44% (inactive) | 46% (inactive) | 93.2% (active) | 40% (inactive) | 51% (inactive) | 94.6% (active) | 99% (active) | 99% (active) | 94.2% (active) | 66% (inactive) | 97% (active) | 92% (active) | 99% (active) | 98% (active) | 93.8% (active) | 33% (inactive) | 51% (inactive) | 92.8% (active)
6 | CCC[CH2][Sn]1([CH2]CCC)[O]CC(c2ccccn2)C[O]1 | 36% (inactive) | 98% (active) | 87.2% (active) | 28% (inactive) | 98% (active) | 90.7% (active) | 34% (inactive) | 98% (active) | 88.2% (active) | 21% (inactive) | 97% (active) | 89.5% (active) | 37% (inactive) | 99% (active) | 89% (active) | 44% (inactive) | 98% (active) | 87.4% (active)
7 | ClCCN(CCCl)c1ccc(CN2CCCN(Cc3ccc(N(CCCl)CCCl)cc3Cl)C2c2ccncc2)c(Cl)c1 | 2% (inactive) | 91% (active) | 93.5% (active) | 4% (inactive) | 96% (active) | 96.8% (active) | -4% (inactive) | 96% (active) | 93.9% (active) | -5% (inactive) | 94% (active) | 43.9% (inactive) | 0% (inactive) | 93% (active) | 1.9% (inactive) | 9% (inactive) | 95% (active) | 97.1% (active)
8 | CCCCCCCCCCCC1CCCC(C)N1 (configuration not stated) | 8% (inactive) and 28% (inactive) | 98% (active) and 92% (active) | 91.1% (active) and 91.6% (active) | 19% (inactive) and 26% (inactive) | 98% (active) and 88% (active) | 93.3% (active) | 17% (inactive) and 32% (inactive) | 98% (active) and 90% (active) | 93.3% (active) and 92.5% (active) | 10% (inactive) and 49% (inactive) | 94% (active) and 95% (active) | 90.5% (active) and 91% (active) | 24% (inactive) and 32% (inactive) | 97% (active) and 85% (active) | 91.8% (active) and 91.5% (active) | 13% (inactive) and 36% (inactive) | 98% (active) and 86% (active) | 92.1% (active) and 91.3% (active)
9 | CC[CH2][Sn]([Br])([Br])[CH2]CC | 29% (inactive) | 91% (active) | 83.2% (active) | 21% (inactive) | 95% (active) | 87.2% (active) | 35% (inactive) | 95% (active) | 87.1% (active) | 26% (inactive) | 87% (active) | 85.2% (active) | 31% (inactive) | 96% (active) | 83.2% (active) | 33% (inactive) | 93% (active) | 87.1% (active)
